Inconclusive results are not listed. Calls of active or inactive are those of the source. Unless noted, the call rests on the fitted dose curve; in most records, active means well fitted curve in the direction sought with a large enough effect in the repeat runs; inconclusive means weak or mixed curves; inactive means no such curve, though single readings can be large; an effect the other way counts as inactive or inconclusive.
Legend:
[1] = qHTS assay to identify small molecule agonists of the RXR signaling pathway - cell viability counter screen (AID 1159529);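 further: HEK 293T cells carrying an RXR-alpha UAS beta-lactamase reporter; series mostly up to about 77 µM; nearly all actives have a fitted effect of over 50% in size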
Procedure, shortened: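 HEK 293T RXRa-bla cells, 2% CS-FBS; 5 h settle; cpd 16 h 37 C, 5% CO2; CellTiter-Glo 30 min RT, luminescence. Tetraoctyl ammonium bromide as positive control.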

[2] = qHTS assay to identify small molecule antagonists of the retinoid acid receptor (RAR) signaling pathway - cell viability counter screen (AID 1159551); further: nearly all actives have a fitted effect of over 35% in size
Procedure, shortened: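 In this counter screen, the RARE-luciferase line C3RL4 was exposed for 6 h at 37 C and 5% CO2 to compounds with retinol at 1 uM final. Cellular ATP, read by luminescence, served as the viability measure.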

[3] = qHTS assay to identify small molecule antagonists of the retinoic acid receptor (RAR) signaling pathway (AID 1159552; further: nearly all actives have a fitted effect of over 50% in size)
Procedure, shortened: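 Cells of the C3RL4 line were seeded, incubated overnight, then dosed with compounds in DMSO followed immediately by retinol (1 uM final). Six hours later luciferase detection reagent went in; signal was measured after 30 min at RT.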

[4] = qHTS assay to identify small molecule antagonists of the estrogen related receptor (ERR) signaling pathway - cell viability counter screen (AID 1224818); further: series mostly up to about 46 µM
Procedure, shortened: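 Viability of ERR cells, CellTiter-Fluor fluorescence; 17.5 h compound exposure at 37 C, DMSO vehicle; 30 min reagent incubation at 37 C/5% CO2.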

[5] = qHTS assay to identify small molecule antagonists of the estrogen related receptor signaling pathway with the pleiotropic PPARgamma coactivator (PGC) cell viability counter screen (AID 1224822; further: series mostly up to about 46 µM)
Procedure, shortened: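 17.5 h compound treatment of PGC/ERR cells at 37 C; readout CellTiter-Fluor fluorescence; run alongside the PGC/ERR antagonist screen to flag cytotoxic compounds.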

[6] = qHTS assay to identify small molecule antagonists of the estrogen related receptor (ERR) signaling pathway from Tox21 library - cell viability counter screen (AID 1224834); further: nearly all actives have a fitted effect of over 30% in size
Procedure, shortened: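 Counter screen run in ERR cells (2,000 cells/well): cells pre-incubated 6 h, then treated with compounds for 17.5 h at 37 C. Fluorescence was read 30 min after CellTiter-Fluor addition.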

[7] = qHTS assay to identify small molecule antagonists of the constitutive androstane receptor (CAR) signaling pathway - cell viability counter screen (AID 1224837); further: series mostly up to about 92 µM; nearly all actives have a fitted effect of over 45% in size
Procedure, shortened: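 CITCO at 50 nM final was added alongside compounds (15 concentrations) to double-stable hCAR/CYP2B6-2.2kb HepG2 cells. Following 23 hr at 37 C, cell viability was quantified by CellTiter-Fluor fluorescence intensity.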

[8] = molecular target: Nuclear receptor subfamily 1 group I member 3 (Homo sapiens) (UniProt Q14994); test: qHTS assay to identify small molecule antagonists of the constitutive androstane receptor (CAR) signaling pathway (AID 1224838); further: nearly all actives have a fitted effect of over 40% in size
Sequence of Nuclear receptor subfamily 1 group I member 3 (Homo sapiens) (Q14994 whole entry, looked up): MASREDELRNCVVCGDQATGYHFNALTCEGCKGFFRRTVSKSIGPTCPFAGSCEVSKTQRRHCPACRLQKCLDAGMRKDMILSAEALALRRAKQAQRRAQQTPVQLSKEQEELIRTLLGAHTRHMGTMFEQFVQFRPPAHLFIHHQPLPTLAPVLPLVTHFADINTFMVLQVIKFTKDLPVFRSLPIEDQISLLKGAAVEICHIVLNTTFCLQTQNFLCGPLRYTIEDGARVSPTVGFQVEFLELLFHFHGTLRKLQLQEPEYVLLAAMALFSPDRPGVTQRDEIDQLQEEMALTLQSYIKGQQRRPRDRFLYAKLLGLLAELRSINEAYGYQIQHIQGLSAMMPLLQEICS
Procedure, shortened: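 Inhibition of CITCO-driven (50 nM final) CYP2B6 reporter expression is measured in HepG2 cells stably carrying hCAR. Fifteen compound concentrations are applied for 24 h at 37 C, followed by luciferase luminescence.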

[9] = molecular target: Nuclear receptor subfamily 1 group I member 3 (Homo sapiens) (UniProt Q14994); test: qHTS assay to identify small molecule agonists of the constitutive androstane receptor (CAR) signaling pathway (AID 1224839); further: series mostly up to about 92 µM; nearly all actives have a fitted effect of over 15% in size
Procedure, shortened: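 HepG2-CYP2B6-hCAR cells, 2500/well, 4 h pre-incubation; compounds 15 conc.; PK11195 0.75 uM final; 24 h, 37 C/5% CO2; ONE-Glo luciferase read.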

[10] = qHTS assay to identify small molecule antagonists of the estrogen related receptor signaling pathway with the pleiotropic PPARgamma coactivator (PGC) from Tox21 10K library - cell viability counter screen (AID 1224840; active means well fitted cell-killing curve with a large enough effect in the repeat runs, not every such curve was filed as active; further: nearly all actives have a fitted effect of over 40% in size)
Procedure, shortened: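 Readout: fluorescence intensity from CellTiter-Fluor after 30 min at 37 C/5% CO2. Preceded by 17.5 h treatment of PGC/ERR cells with DMSO-dissolved compounds, added 6 h post-seeding.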

[11] = qHTS assay to identify small molecule agonists of the retinoic acid receptor (RAR) signaling pathway (AID 1159553)
Procedure, shortened: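 In this cell-based screen, 1,000 C3RL4 cells per well were cultured overnight, dosed with test chemicals in DMSO for 6 hr, and assessed for RARE luciferase luminescence.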

[12] = qHTS assay to identify small molecule agonists of the constitutive androstane receptor (CAR) signaling pathway - cell viability counter screen (AID 1224836); further: series mostly up to about 92 µM; nearly all actives have a fitted effect of over 45% in size
Procedure, shortened: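 HepG2-CYP2B6-hCAR, 2500 cells/well, 4 h pre-incubation; cpd 15 conc + PK11195 0.75 uM final; 23 h, 37 C/5% CO2; CellTiter-Fluor, fluorescence.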

[13] = qHTS assay to identify small molecule antagonists of the estrogen related receptor signaling pathway with the pleiotropic PPARgamma coactivator (PGC) from Tox21 10K library (AID 1224841; call rule not given here; further: series mostly up to about 92 µM; actives are mostly falling curves and most rising ones were filed inactive; nearly all actives have a fitted effect of over 50% in size)
Procedure, shortened: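 One-Glo luminescence, measured after half an hour at room temperature, quantified reporter output of PGC/ERR cells. These had been plated at 2,000 per well, incubated 6 h, dosed with compounds in DMSO, then kept 18 h at 37 C.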

[14] = qHTS assay to identify small molecule agonists of the estrogen related receptor signaling pathway with the pleiotropic PPARgamma coactivator (PGC) from Tox21 10K library (AID 1224842); further: nearly all actives have a fitted effect of over 15% in size
Procedure, shortened: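 PGC/ERR reporter cell line, 2,000 cells per well, incubated 6 h at 37 C before 23 nL compound in DMSO was added. After 18 h at 37 C, One-Glo luminescence read following 30 min at room temperature.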

[15] = molecular target: Luciferin 4-monooxygenase (Photinus pyralis) (UniProt P08659); test: qHTS assay to identify small molecule inhibitors of firefly luciferase (AID 1224835); further: series mostly up to about 120 µM; nearly all actives have a fitted effect of over 25% in size
Sequence of Luciferin 4-monooxygenase (Photinus pyralis) (P08659 whole entry, looked up): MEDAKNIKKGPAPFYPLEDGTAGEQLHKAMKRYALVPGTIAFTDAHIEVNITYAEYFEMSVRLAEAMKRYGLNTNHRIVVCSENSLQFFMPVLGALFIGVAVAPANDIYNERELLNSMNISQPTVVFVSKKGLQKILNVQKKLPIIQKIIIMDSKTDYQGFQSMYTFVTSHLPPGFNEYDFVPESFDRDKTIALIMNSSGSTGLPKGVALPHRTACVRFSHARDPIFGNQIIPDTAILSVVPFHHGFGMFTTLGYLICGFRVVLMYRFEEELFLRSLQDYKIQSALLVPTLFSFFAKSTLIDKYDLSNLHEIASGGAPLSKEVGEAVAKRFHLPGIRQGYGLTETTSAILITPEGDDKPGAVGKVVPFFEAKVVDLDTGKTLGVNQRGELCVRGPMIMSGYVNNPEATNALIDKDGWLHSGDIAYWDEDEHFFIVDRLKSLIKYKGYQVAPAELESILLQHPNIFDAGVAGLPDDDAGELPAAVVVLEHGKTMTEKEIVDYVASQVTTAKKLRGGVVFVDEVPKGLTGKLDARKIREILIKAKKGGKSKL
Procedure, shortened: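 Biochemical qHTS: compounds run as interplate titrations against purified firefly enzyme, with D-luciferin and ATP each at its KM concentration. Light output recorded by CCD imaging.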

[16] = molecular target: Thyrotropin receptor (Homo sapiens) (UniProt P16473); test: qHTS assay to identify small molecule agonists of the thyroid stimulating hormone receptor (TSHR) signaling pathway (AID 1224843; calls by dose curve; further: nearly all actives have a fitted effect of over 45% in size)
Sequence of Thyrotropin receptor (Homo sapiens) (P16473 whole entry, looked up): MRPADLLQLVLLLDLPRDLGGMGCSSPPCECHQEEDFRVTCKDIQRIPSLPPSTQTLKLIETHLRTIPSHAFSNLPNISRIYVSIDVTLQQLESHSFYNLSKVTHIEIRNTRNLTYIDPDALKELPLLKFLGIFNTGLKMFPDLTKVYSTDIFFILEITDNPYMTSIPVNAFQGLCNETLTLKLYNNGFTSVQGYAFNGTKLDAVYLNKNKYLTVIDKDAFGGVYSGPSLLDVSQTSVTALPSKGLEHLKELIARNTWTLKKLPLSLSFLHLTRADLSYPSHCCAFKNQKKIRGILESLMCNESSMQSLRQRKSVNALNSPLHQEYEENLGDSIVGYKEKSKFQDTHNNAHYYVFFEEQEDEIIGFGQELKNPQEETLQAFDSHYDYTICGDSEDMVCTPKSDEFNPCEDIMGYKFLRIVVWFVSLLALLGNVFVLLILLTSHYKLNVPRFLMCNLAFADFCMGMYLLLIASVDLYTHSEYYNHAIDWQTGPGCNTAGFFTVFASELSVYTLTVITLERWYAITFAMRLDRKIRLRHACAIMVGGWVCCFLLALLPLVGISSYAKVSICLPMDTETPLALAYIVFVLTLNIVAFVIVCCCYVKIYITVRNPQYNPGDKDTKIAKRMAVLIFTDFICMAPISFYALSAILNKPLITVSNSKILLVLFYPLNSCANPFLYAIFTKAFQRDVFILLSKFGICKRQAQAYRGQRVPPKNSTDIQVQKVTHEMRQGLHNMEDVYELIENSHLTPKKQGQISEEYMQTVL
Procedure, shortened: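 Agonist-mode screen: TSHR HEK293 cells received test chemicals for half an hour at room temperature, then HTRF cAMP detection reagents for one hour prior to fluorescence measurement. Each chemical ran as a 15-concentration series, triplicated.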

Measured: Potency

O=C(O)CCCOc1ccc(Cl)cc1Cl
not listed: [11] | [12] | [13] | [14] | [15] | [16]
inactive: all other assays above

CC(=O)NNc1ccccc1
not listed: [4] | [5] | [6] | [10] | [15] | [16]
inactive: all other assays above

COc1ccc(C(=O)c2c(C)n(CCN3CCOCC3)c3ccccc23)cc1
not listed: [4] | [5] | [6] | [8] | [9] | [16]
inactive: all other assays above

CN(C)N
inactive: [1] | [2] | [3] | [11] | [6] | [15] | [7] | [10]

CCSCc1ccccc1OC(=O)NC
inactive: [1] | [2] | [3] | [6] | [15] | [12] | [7] | [8] | [10]

N#CC(C#N)=Cc1ccc(O)c(O)c1
not listed: [11] | [13] | [14]
inactive: all other assays above

CN(C)C(=O)Nc1cccc(OC(=O)NC(C)(C)C)c1
not listed: [4] | [5] | [8] | [9] | [12]
inactive: all other assays above

O=C(O)c1cc(Cl)ccc1Cl
inactive: [1] | [2] | [3] | [6] | [15] | [12] | [7] | [10]

CN1C(=O)CN=C(c2ccccc2)c2cc([N+](=O)[O-])ccc21
not listed: [4] | [5] | [12] | [13] | [14]
inactive: all other assays above

CC(C)(c1ccccc1)c1cc(-n2nc3ccccc3n2)c(O)c(C(C)(C)c2ccccc2)c1
inactive: [1] | [2] | [3] | [11] | [6] | [15] | [7] | [8] | [10]

C=CC(=O)NC(C)(C)CC(C)=O
not listed: [4] | [5] | [11] | [13] | [14] | [16]
inactive: all other assays above

C[C@H](N)[C@H](O)c1ccc(O)c(O)c1
not listed: [4] | [5] | [9] | [12] | [16]
inactive: all other assays above

From PubChem BioAssay (Tox21)
